A number with no mark means an inactive call. Active and inactive are the calls of the source. Calls follow the shape of the dose curve; as a rule, active = well fitted curve in the direction sought with a large enough effect; inactive = no such curve, though single readings can be large or run the other way.

For the experiment, the target named is Epidermal growth factor receptor (Homo sapiens) (UniProt P00533). The experiment can be described thus: Assay for Inhibitors of the ERK Signaling Pathway using a Homogeneous Screening Assay: EGFR L858R Kinase Inhibition. To be noted: EGFR L858R kinase biochemical inhibition assay; series mostly up to 21.9 µM; activity, negative = inhibition: at the top concentration. An excerpt: qHTS Assay for Inhibitors of the ERK Signaling Pathway using a Homogeneous Screening Assay
Chain of Epidermal growth factor receptor (Homo sapiens) (P00533 whole entry L858R, looked up): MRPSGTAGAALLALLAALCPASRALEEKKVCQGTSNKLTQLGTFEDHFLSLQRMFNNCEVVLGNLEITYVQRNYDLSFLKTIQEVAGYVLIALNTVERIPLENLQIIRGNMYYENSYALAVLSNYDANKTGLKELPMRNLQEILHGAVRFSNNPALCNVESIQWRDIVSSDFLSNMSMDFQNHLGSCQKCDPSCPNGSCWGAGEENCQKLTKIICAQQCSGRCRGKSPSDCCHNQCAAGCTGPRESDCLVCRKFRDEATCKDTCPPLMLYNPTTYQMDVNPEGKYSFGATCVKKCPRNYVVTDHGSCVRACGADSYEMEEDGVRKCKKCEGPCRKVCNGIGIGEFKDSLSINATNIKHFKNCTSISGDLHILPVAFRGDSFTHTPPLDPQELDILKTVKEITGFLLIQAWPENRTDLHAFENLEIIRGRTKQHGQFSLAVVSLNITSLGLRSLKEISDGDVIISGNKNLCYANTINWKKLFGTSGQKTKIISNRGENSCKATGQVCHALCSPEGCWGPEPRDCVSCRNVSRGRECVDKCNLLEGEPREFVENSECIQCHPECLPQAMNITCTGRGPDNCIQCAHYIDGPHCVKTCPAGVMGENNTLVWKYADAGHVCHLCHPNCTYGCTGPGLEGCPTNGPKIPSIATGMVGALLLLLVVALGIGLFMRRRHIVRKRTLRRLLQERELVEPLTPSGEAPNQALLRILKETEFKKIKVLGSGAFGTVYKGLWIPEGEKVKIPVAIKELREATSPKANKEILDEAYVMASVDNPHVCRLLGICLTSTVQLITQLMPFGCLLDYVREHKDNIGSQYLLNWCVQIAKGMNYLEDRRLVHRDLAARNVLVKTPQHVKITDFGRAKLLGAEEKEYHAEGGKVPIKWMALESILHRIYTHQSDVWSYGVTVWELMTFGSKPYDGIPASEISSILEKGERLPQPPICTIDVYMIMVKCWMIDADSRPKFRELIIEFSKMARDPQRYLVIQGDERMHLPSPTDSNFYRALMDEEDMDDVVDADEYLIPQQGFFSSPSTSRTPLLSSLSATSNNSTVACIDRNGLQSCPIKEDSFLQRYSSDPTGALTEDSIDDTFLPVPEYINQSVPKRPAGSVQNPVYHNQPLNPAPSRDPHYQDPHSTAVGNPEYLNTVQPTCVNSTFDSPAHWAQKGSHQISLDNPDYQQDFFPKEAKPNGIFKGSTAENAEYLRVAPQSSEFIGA
NIH Chemical Genomics Center [NCGC]
NIH Molecular Libraries Screening Centers Network [MLSCN]
Assay Submitter (PI): Dr. Wei Zheng, NCGC/NIH
The Ras/extracellular-signal-regulated kinase (ERK) mitogen activated protein (MAP) kinase signaling pathway (ERK1/2 cascade) plays is a key role in transmitting signals from the cell surface to the nucleus (Nishida and Gotoh 1993; Chang and Karin, 2001). The cascade is initiated by the small G-protein Ras, which recruits Raf […], where activation occurs. Alternatively, this pathway can be activated by elevating intracellular cAMP.
Activation of the ERK pathway is essential in increased cell division and cell survival. Sustained and constitutive activation of the ERK pathway, however, has been linked to uncontrolled cell proliferation, increased cell survival, and tumor progression. Thus, the ERK has been as an attractive target for cancer chemotherapy in the past few years (Sebolt-Leopold and Herrera, 2004). Given its physiological and pathological importance, assessment of ERK phosphorylation has been broadly performed in both basic research and drug discovery. Most assays for the measurement of ERK phosphorylation use the antibody-based detection methods, such as western blot and ELISA. These assays require multiple reagent additions with cell wash steps and are not suitable for high-throughput screening.
The current cell-based ERK phosphorylation assay was performed using AlphaScreen platform. AlphaScreen is a two bead-based proximity-dependent chemical energy transfer luminescent assay platform. The assay reagents (ERK SureFire(TM) kit) were supplied from TGR BioSciences (Australia). In the presence of specific antibodies, phosphorylated ERK will bring "donor" and "acceptor" beads to a proximity range (<200 nm), and subsequently lead a chemical luminescent reaction upon exciting donor beads with 680 nm laser. To validate pathway hits from the cell-based assay, enzyme assays consisting of EGFR tyrosine kinase, Raf and MEK were used as a means of deciphering the enzymes of target for the prioritized group of compounds derived from the HEK-293 cell based assay. The compounds were tested against significant members of the ERK signaling pathway EGFR and EGFR mutants (EGFR L858R, EGFR T790M, and EGFR L858R T790M). In order to establish the specificity of the prioritized compounds for EGFR and EGFR mutants, the compounds were also assayed against other important ERK signaling pathway enzymes, c-RAF and MEK-1.
NCGC Assay Protocol Summary:
The HTRF kinase assay (components supplied as kit by Cisbio) was chosen for the EGFR and EGFR mutant enzyme assays that applied the time resolved fluorescence resonance energy transfer (TR-FRET) principle. A peptide substrate is labeled with a biotin that can bind to XL665 labeled streptavidin and the anti-phosphoresidue antibody is labeled with Eu+. Upon phosphorylation of the substrate, the antibody binds to phosphorylated substrate that enables TR-FRET detection in homogenous assay format.
An HTRF Kinease TK assay kit (Cisbio, Bedford, MA) was used to develop the EGFR and EGFR mutant assays (Harbert et al., 2008. Harbert C, Marshall J, Soh S, Steger K. Development of a HTRF Kinase Assay for Determination of Syk Activity. Current Chemical Genomics. 1: 20-26. 2008). EGFR and EGFR mutants were obtained from Invitrogen. The assay buffer was composed of 50 mM HEPES (pH 7.0), 5 mM MgCl2, 5mM DTT, 0.1 % NaN3, 0.1 % BSA and 0.1 mM orthovanadate.
The HTRF assays were preformed according to the HTRF Kinease TK kit. Optimization for each enzyme was preformed in 384 well format (data not included). All reagents were dispensed into 1536 well plates.
(1) Enzyme, […] EGFR at 3 nM final
(2) Compound, 22 nl, Library Compounds in 0.128 to 10 mM titration series or control
(3) Reagent, 1.5 ul 10 uM ATP and 0.25 uM substrate final
(4) Incubation for 30 min, Ambient conditions
[…]
Take `Cc1ccc2nc(=O)c(NNc3ccccc3)cnc2c1`: the Potency was 631 nM (active).
On to `CNc1cccc2c1C(=O)c1ccccc1C2=O`, for which the “activity, negative = inhibition” value is -2.12%.
As to `N#C/C(=C(/N)Sc1ccc(N)cc1)c1ccccc1C(F)(F)F`, the Potency result is “inactive”.
For `Cc1nc2ccccc2nc(=O)c1NNc1ccccc1`, the Potency was 631 nM (active).
With `O=C(Nc1nc(-c2ccccc2)cs1)c1ccc(N2CCOCC2)c([N+](=O)[O-])c1`, the “activity, negative = inhibition” value is -3.33% [at 65.8 µM].
Turning to `Fc1ccc(Nc2ncnc3sc4c(c23)CCC4)cc1F`, the Potency is 44.7 nM (active).
With `COc1ccc(C(=O)c2ccc(Cl)c([N+](=O)[O-])c2)cc1`, the “activity, negative = inhibition” value was -9.07%.
Still for that read-out and setting: the same measure for `O=C1c2ccccc2C(=O)c2c(NCCCN(CCO)CCO)cccc21`: -1.94%; for `CCn1c(=O)c2[nH]c(-c3ccccc3)nc2n(CC)c1=O`: -11.3%.
Regarding `CN(C)c1cccc2c1C(=O)c1ccccc1C2=O`, the “activity, negative = inhibition” value is 0.987%.
As for `Cn1c(=O)[nH]c2nnc(-c3ccc(Cl)c(Cl)c3)nc2c1=O`, the “activity, negative = inhibition” value is -2.48% [at 65.8 µM].
Consider `Cn1nc(-c2ccc(Cl)cc2)nc2c(=O)n(C)c(=O)nc1-2`, for which the “activity, negative = inhibition” value is -1.74%.
Turning to `O=C1c2ccccc2C(=O)c2c1cccc2N1CCCC1`, the “activity, negative = inhibition” value is -7.13%.
With `CS(=O)(=O)CCNCc1nc(-c2ccc3ncnc(Nc4ccc(OCc5cccc(F)c5)c(Cl)c4)c3c2)cs1`, the Potency was 50.1 nM (active).
Turning to `Cn1nc(-c2ccccn2)nc2c(=O)n(C)c(=O)nc1-2`, the “activity, negative = inhibition” value is 3.73%.
For the molecule `CCN(CC)CCC(=O)Nc1cccc2c1C(=O)c1ccccc1C2=O`, the “activity, negative = inhibition” value is -11.8%.
Take `Cc1ccc(NNc2c(C)nc3ccccc3nc2=O)cc1`: the Potency is 3160 nM (active).

Source of the values: PubChem BioAssay AID1727 (National Center for Advancing Translational Sciences (NCATS), 2009).
